Measured values published in PubChem BioAssay.
Unmarked numbers belong to inactive results. The rule behind the calls is not given here.

Target: Pantothenate synthetase (Mycobacterium tuberculosis (strain ATCC 25618 / H37Rv)) (UniProt P9WIL5)
Experiment: Recombinant Mtb pantothenate synthetase (PanC) inhibitors, coupled enzyme, confirmatory (AID 375);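 note: 0% = full reaction with vehicle and 100% = no enzyme background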
Settings: coupled enzyme assay; at 10 µM, hits give high values

Pantothenate synthetase (Mycobacterium tuberculosis (strain ATCC 25618 / H37Rv)), sequence (P9WIL5 whole entry, looked up): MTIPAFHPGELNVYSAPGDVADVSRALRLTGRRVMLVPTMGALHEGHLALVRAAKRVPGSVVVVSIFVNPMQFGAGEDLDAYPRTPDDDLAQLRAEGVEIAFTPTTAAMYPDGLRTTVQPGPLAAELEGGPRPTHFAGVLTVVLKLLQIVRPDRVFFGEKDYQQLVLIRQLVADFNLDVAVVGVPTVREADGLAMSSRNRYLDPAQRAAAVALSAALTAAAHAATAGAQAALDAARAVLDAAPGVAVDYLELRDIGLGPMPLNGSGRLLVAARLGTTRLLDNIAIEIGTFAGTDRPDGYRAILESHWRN

SMILES | inhibition [%]
CN(C(=O)C1CCCO1)c1nnc(-c2ccncc2)s1 (centres undefined) | 1
CCOC(=O)N1CCN(C(=O)COc2ccc(S(=O)(=O)NC3CCCCC3)cc2C)CC1 | 2
O=C(COC(=O)c1ccco1)NCc1cccs1 | 0
COC(=O)CSC1=C(C#N)C(c2ccc(F)cc2)CC(=O)N1 (centres undefined) | 0
CCCc1cc(=O)[nH]c(Nc2ccc(OC)c(Cl)c2)n1 | 3
COC(=O)Cn1ncc2c(C)n(Cc3ccccc3)c(C)c2c1=O | 2
Cc1nc(SCC(=O)N2CCC(C(N)=O)CC2)n[nH]1 | 0
N#Cc1nc(COc2ccc(Br)cc2)oc1N1CCCC1 | 16
O=C(CSc1ncnc2sc3c(c12)CCCCC3)NCc1ccco1 | 3
CN/C=C1\C(=O)C(C)(C)Oc2ccc3ccc(=O)oc3c21 | 9
COc1ccc(C2CC(c3ccc(C)cc3)Nc3ncnn32)cc1 (centres undefined) | 0
CCCSc1nnc2nc3c(nn12)c1ccccc1n3C | 0
CC(C)CCNC(=O)C1CCN(C(=O)N(C)C)CC1 | 0
O=S(=O)(Nc1cccnc1)c1cc(Cl)ccc1Cl | 0
CN(c1cccc(NS(=O)(=O)c2cccs2)c1)S(C)(=O)=O | 0
CCCC(=O)Nc1nnc(CC(=O)N2CCCC2)s1 | 0
C=CCC1(O)C(=O)Nc2ccccc21 (centres undefined) | 0
COCCCNC(=O)c1ccccc1NS(=O)(=O)c1ccc(C)cc1 | 1
COc1ccc(N2CCN(C(c3ccccc3)c3sc4nc(C)nn4c3O)CC2)cc1 (centres undefined) | 0
